Experiment: HepG2 cell viability effects, profiling panel, calcein-AM fluorescence, 48 h, basal (AID 1164); further: test concentration not given here
Conditions: higher = more signal

| SMILES | z-score |
| --- | --- |
| COCCOC(=O)N1C(=O)[C@@]2(c3ccccc31)[C@H](C(=O)N1CCN(c3ncccn3)CC1)[C@H]1C(=O)O[C@H](c3ccccc3)[C@H](c3ccccc3)N1[C@@H]2c1ccccc1OCCO | -0.0577 |
| Cc1ccc(C(C)CC(O)C2C=CC3C(=O)N(C)C(=O)C3N2Nc2ccccc2)o1 (stereo unspecified) | 0.345 |
| CC1CC/C=C\[C@H]2OC34C=CCN(CCN5CCOCC5)C(=O)[C@H]3N(CCCO)C(=O)[C@@H]4C2C(=O)O1 (stereo partly specified) | -0.723 |
| CCCNC(=O)[C@@]1(c2ccc([N+](=O)[O-])cc2)CC(=O)N(C(C)C)[C@@H]1c1ccc(CO)cc1 | -0.359 |
| C=C(COC)/C(=C/C[C@H](OC(C)=O)c1ccccc1OCCO)c1cc(C(=O)OC)ccc1OC | -0.63 |
| CC(C)C(=C=CC[C@H](O)c1ccccc1OCCO)C[C@H](O)COCc1ccccc1 | 0.245 |
| CCCC[C@H]1OB(O)C[C@H]2C1=C(COc1ccccc1)C[C@H]1C(=O)C=CC(=O)[C@H]12 | 0.176 |
| Cc1ccc(N2C(=O)c3ccccc3[C@](C)(C(=O)NCCCN(C)C)[C@@H]2c2ccc(CO)cc2)nc1 | -0.153 |
| CCCCC(O)C1C=CC2C(=O)N(c3ccccc3)C(=O)C2N1Nc1ccc([N+](=O)[O-])cc1 (stereo unspecified) | 0.0784 |
| C=CCC(OC(C)=O)[C@@H]1[C@@H](N(Cc2ccc(-c3cccc(C(F)(F)F)c3)o2)C(=O)c2ccc(-c3ccccc3)cc2)c2cc(OCCCO)ccc2N1C(=O)c1ccc2ccccc2c1 (stereo partly specified) | 0.612 |
| C=C(CCCC)/C(=C/C[C@H](OC(C)=O)c1cccc(OCCO)c1)c1cnc2ccccc2c1 | 0.301 |
| OCCCC1=CC(c2ccc(CN3CCCC3)cc2)N(Cc2cccc(OC(F)(F)F)c2)CC1 (stereo unspecified) | -4.99 |
| C=C(COC)C(=O)CC[C@H](OC(=O)c1cccnc1)c1ccc(OCCO)cc1 | 0.143 |
| COc1ccc(C(O)C2C=CC3C(=O)N(c4ccccc4)C(=O)C3N2Nc2ccc(C#N)cc2)cc1OCc1ccccc1 (stereo unspecified) | 0.753 |
| C=CCNC(=O)[C@H]1[C@@H]2C(=O)O[C@@H](c3ccccc3)[C@@H](c3ccccc3)N2[C@@H](c2ccc(OCCO)cc2)[C@]12C(=O)Nc1ccc(C#CC3(O)CCCCCC3)cc12 | -0.0346 |
| CC[C@@H]1C=C(C(=O)O)[C@H](c2ccc(OC)cc2)N1S(=O)(=O)c1ccc(C)cc1 | -0.183 |
| O=C1C2C=CC(C(O)C3CCCCC3)N(n3cnnc3)C2C(=O)N1Cc1ccccc1 (stereo unspecified) | -0.611 |
| [N-]=[N+]=NCc1ccccc1[C@@H]1OC(c2ccc(OCCCO)cc2)=N[C@]1(Cc1ccccc1N=[N+]=[N-])C(=O)O | -0.567 |

| SMILES | z-score |
| --- | --- |
| COC(=O)c1cccc([C@H]2OC(=CC(=O)OC(C)C)C[C@@H](c3cccc(C(=O)OC)c3)O2)c1 | -0.248 |
| CN(C)CCCNC(=O)[C@@]1(Cc2ccccc2I)c2ccccc2C(=O)N(C2CCCCC2)[C@H]1c1ccc(CO)cc1 | -5.11 |
| O=C1NC(=O)C2C1C=CC(C(O)c1ccc(B(O)O)cc1)N2Nc1ccc(Cl)cc1Cl (stereo unspecified) | -1.19 |
| COC(=O)[C@@]1(Cc2ccccc2)[C@H]2c3cc(C(=O)N(C)C)n(CCO)c3C[C@H]2CN1C(=O)c1ccccc1 | -0.28 |
| C=C(CCCC)C(=O)CC[C@H](OC(=O)c1ccccc1-c1ccccc1C(=O)O)c1ccc(OCCO)cc1 | -0.549 |
| O=C1OCCC=C[C@H]2OC34C=CCN(c5ccc6ccccc6c5)C(=O)[C@H]3N(CCO)C(=O)[C@@H]4C12 (stereo partly specified) | 0.0955 |
| COc1cc(CO)cc(I)c1O[C@H]1C=C(C(=O)NCCO)C[C@@H]2O[C@H]12 | -0.697 |
| COCCOC(=O)N1C(=O)[C@@]2(c3cc(C#CCC(C(=O)OC)C(=O)OC)ccc31)[C@H](C(=O)Nc1nc3ccccc3s1)[C@H]1C(=O)O[C@H](c3ccccc3)[C@H](c3ccccc3)N1[C@@H]2c1ccc(OCCO)cc1 | 0.593 |
| CC(C)C[C@H]1NC(=O)C([C@@H](C)OCc2ccccc2)NC(=O)[C@@]23C(=O)N[C@@H](Cc4ccccc4)C2[C@H](C)[C@@]2(C)O[C@H]2C3/C=C/C/C=C\CNC1=O (stereo partly specified) | -0.3 |
| C=C(COC)/C(=C/C[C@@H](OC(C)=O)c1ccccc1OCCO)c1cnc2ccccc2c1 | -0.268 |
| COc1ccc([Si](C)(C)[C@@H]2[C@@H](CC(=O)N3CCC[C@H]3CO)O[C@]3(C(=O)N(Cc4ccc(N5CCOC5=O)cc4)c4ccccc43)[C@H]2C)cc1 | -2.21 |
| COC(=O)[C@@]1(Cc2ccccc2)[C@H]2c3cc(C(=O)N(C)C)n(CCSC(=N)N)c3C[C@H]2CN1C(=O)c1ccccc1 | -1.11 |
| O=C1O[C@@H](c2ccccc2)[C@@H](c2ccccc2)N2[C@@H](c3ccc(OCCO)cc3)[C@]3(C(=O)Nc4ccc(C#CC5(O)CCCCCC5)cc43)[C@@H](C(=O)Nc3nc4ccccc4s3)[C@H]12 | 0.667 |
| COCCCN1C(=O)[C@@]2(c3ccc([N+](=O)[O-])cc3)CC(=O)N(CC34CC5CC(CC(C5)C3)C4)[C@@H]2c2ccc(CO)cc21 | 1.07 |
| O=C1C2C=CC(C(O)c3cccs3)N(Nc3ccc([N+](=O)[O-])cc3)C2C(=O)N1c1ccccc1 (stereo unspecified) | 1.43 |
| C=C1C(=O)C=C2CN(C(=O)c3ccccc3)[C@@](Cc3ccc(OC)cc3)(C(=O)OC)[C@@H]12 | -1.62 |
| CCOC(=O)C[C@H]1[C@H](OC(=O)c2cc3ccccc3oc2=O)[C@@H](NC(=O)CC(C)C)c2cc(OCCCO)ccc2N1C(=O)Cc1ccc(OC)cc1 | 0.535 |
| CCOC(=O)C1=CC[C@@H](c2ccccc2)N(S(=O)(=O)c2ccc(C)cc2)[C@H]1c1ccccc1I | -0.47 |

Reference: PubChem BioAssay
